ASM inhibitor – human S-ASM enzyme inhibition; P17405; placental ASM, HMU-PC fluorogenic substrate, 60 min; Potency, µM (highest dose often 57.5 µM), without a hit: at the top dose activity change, negative = inhibition, usual class: inhibitors; 340,000 compounds, 0.006% hits; also: potency is read from the fitted curve at half-maximal effect
Target sequence (P17405 47-631 limits assumed): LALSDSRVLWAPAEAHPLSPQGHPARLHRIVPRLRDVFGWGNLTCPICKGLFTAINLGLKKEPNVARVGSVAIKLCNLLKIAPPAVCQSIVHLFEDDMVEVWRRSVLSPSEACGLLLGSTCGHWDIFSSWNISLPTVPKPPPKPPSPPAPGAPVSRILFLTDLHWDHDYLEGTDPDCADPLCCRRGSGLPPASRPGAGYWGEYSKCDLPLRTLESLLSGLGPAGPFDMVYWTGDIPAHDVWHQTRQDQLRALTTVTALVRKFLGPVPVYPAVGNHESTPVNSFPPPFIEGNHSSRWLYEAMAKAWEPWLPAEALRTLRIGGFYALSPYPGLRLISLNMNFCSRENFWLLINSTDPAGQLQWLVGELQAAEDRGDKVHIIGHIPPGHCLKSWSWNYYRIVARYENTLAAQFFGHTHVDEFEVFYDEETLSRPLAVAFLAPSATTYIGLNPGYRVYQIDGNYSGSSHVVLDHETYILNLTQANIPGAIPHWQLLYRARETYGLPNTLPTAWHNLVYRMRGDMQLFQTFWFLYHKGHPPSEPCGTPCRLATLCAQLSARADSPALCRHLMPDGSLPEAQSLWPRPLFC
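HMU-PC0 cleavage (9 uM final) by human placental ASM, 60 min at 37 °C following 10 min compound exposure at RT; stopped at pH 10, fluorescence Ex 386/Em 447 nm.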
IL-1B inflam inh – inflammasome signaling inhibition, IL-1 beta readout | THP-1 LPS/ATP IL-1B secretion, AlphaLISA, 16 h; active compounds read low | activity change, % at 57.5 µM | 360,000 compounds, 4.7% hits | AID 743279; in the data active = activity change below about -50%; inconclusive = mostly about -30% to -49%; also: % is scaled to controls: 0 for no effect and ±100 for the full control effect
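Secreted IL-1B measured by AlphaLISA bead assay after 16 h compound exposure of THP-1 cells; compounds (final up to 57.5 uM) added 1 h before LPS (250 ng/mL) and ATP (1.25 mM) stimulation; lower signal means less secretion.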
HepG2 viability – HepG2 cytotoxicity, counter-screen for TGF-b inhibitors; Potency, µM (titrated, usually from 46.1 µM), for the others: at the highest dose activity change, negative = cytotoxicity, hits mostly cytotoxic; HepG2 CAGA-GFP viability, ATP luminescence, 18 h; AID 588856; 410,000 compounds, 0.76% hits; also: potency is read from the fitted curve at half-maximal effect
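CellTiter-Glo luminescence gave cytotoxicity after 18 hours at 37 degrees C. The cells were HepG2 CAGA-GFP in 1% FBS DMEM, stimulated with 500 pg/mL TGF-beta after compound addition. %Activity was normalised to no-cell wells (complete cell-killing) and DMSO (no toxicity), and curves were fitted and classified.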
TGFb SMAD3 inh – TGF-b pathway inhibition; 410,000 compounds, 1.2% hits; Potency, µM (series often up to 46.1 µM), for the others: top-dose activity, negative = inhibition, usual class: inhibitors; HepG2 CAGA-GFP TGF-b/SMAD3 reporter, GFP fluorescence, 18 h; TGF-beta stimulated, 500 pg/mL final; AID 588855; also: potency is read from the fitted curve at half-maximal effect; % is scaled to controls: 0 for no effect and ±100 for the full control effect; nearly all actives have a fitted effect of over 65% in size
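HEPG2 CAGA-GFP reporter cells (1000/well, DMEM with 1% FBS) received compounds, then recombinant TGF-beta at 500 pg/mL final for 18 hours at 37 degrees C. Per-cell GFP summed per well was normalised to unstimulated and stimulated DMSO controls before curve fitting.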
TDP1 cell noCPT – qHTS for Inhibitors of human tyrosyl-DNA phosphodiesterase 1 (TDP1): qHTS in cells in absence of CPT; DT40 Tdp1-/- hTDP1 cells, no CPT, ATP luminescence, 48 h; Potency, µM (titrated, usually from 46.2 µM), inactives show at the top dose activity change, negative = growth inhibition, most hits filed as inhibitors; 420,000 compounds, 15% hits; also: potency is read from the fitted curve at half-maximal effect; % is scaled to controls: 0 for no effect and ±100 for the full control effect; nearly all actives have a fitted effect of over 55% in size
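Stably hTDP1-transfected Tdp1-null chicken DT40 cells were treated with library compounds minus camptothecin and grown for at least 48 hr at 37 °C, after which cellular ATP was quantified by luminescence.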
TDP1 cell CPT – growth inhibition of DT40 Tdp1-/-;hTDP1 cells with camptothecin (screen for TDP1 inhibitors); 420,000 compounds, 12% hits; AID 686979; Potency, µM (doses to about 46.2 µM), for the others: top-dose activity change, negative = growth inhibition, most hits filed as inhibitors; chicken DT40 Tdp1-/-;hTDP1 cells + 20 nM CPT, ATP luminescence, 48 h; also: potency is read from the fitted curve at half-maximal effect; % is scaled to controls: 0 for no effect and ±100 for the full control effect; nearly all actives have a fitted effect of over 55% in size
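Chicken DT40 Tdp1-/- cells stably complemented with human TDP1 were seeded at 400 cells/well in medium containing 20 nM camptothecin, exposed to pin-transferred compounds, and grown at 37 °C for at least 48 hr. Viability was read as ATP luminescence.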
* marks the source's active call; other numbers are inactive results; ? = inconclusive; · = not tested or not shown. A selection: hits, their analogues and other compounds. The true share with any hit is near 19%. Unless noted, calls follow the shape of the dose curve; as a rule, active = well fitted curve in the direction sought with a large enough effect; inconclusive = small, poorly fitted or top-dose-only effect, or another doubt; inactive = no such curve, though single readings can be large; an effect the other way counts as inactive or inconclusive.

SMILES	ASM inhibitor	IL-1B inflam inh	HepG2 viability	TGFb SMAD3 inh	TDP1 cell noCPT	TDP1 cell CPT
COC(=O)C1=C(C)N(Cc2ccccc2)C(=NCc2cc(OC)c(OC)c(OC)c2)N[C@H]1CCc1ccccc1	11.3%	-57.5*	-26.7%	-8.4%	16.4µM*	20.6µM*
CCOC1=C(C#N)CC2(CC1)c1ccccc1-c1ccccc12	-1.3%	-29.7	0.9%	9.8%	23.1µM*	?
CN(CC(=O)Nc1ccccc1C(F)(F)F)C(=O)COc1ccccc1Cc1ccccc1	-1.0%	-14.4	-2.7%	0.8%	16.4µM*	?
COc1ccc(C(=O)c2c(C(F)(F)F)oc3c2C(=O)c2ccccc2C3=O)cc1OC	-8.0%	?	3.55µM*	3.98µM*	5.8µM*	2.31µM*
CCn1c(=O)c2ccccc2n(CC(=O)NCCC2=CCCCC2)c1=O	-1.3%	8.0	6.0%	1.7%	-17.9%	-0.9%
CCOC(=O)c1c(C)[nH]c(C)c1C(=O)CSc1nc2ccccc2[nH]1	-2.2%	-2.0	8.2%	?	-74.2%	-72.6%
O=C(NCN1C(=O)C2C3C=CC(C3)C2C1=O)Nc1ccccc1O (configuration not stated)	2.6%	9.9	6.9%	-17.7%	-3.0%	12.0%
O=C(OCc1ccccc1)N1CCC2CC1c1cc(-c3ccc4c(c3)OCO4)ccc12 (configuration not stated)	-5.2%	8.5	-12.5%	-1.4%	?	14.6µM*
O=C(CSc1cccc[n+]1[O-])NC1CCCCC1	-1.8%	16.3	-17.9%	-5.2%	-9.7%	-9.6%
CCCCC1=CC2=C(c3ccco3)C(=O)C(C)(OC(=O)c3ccc(OC)cc3)C(=O)C2=CN1CCOC (configuration not stated)	-6.5%	-18.8	-0.4%	2.7%	-16.7%	-26.0%
Cc1cc(NS(C)(=O)=O)c(=O)n(Cc2cccc(C(F)(F)F)c2)c1	·	-6.8	0.3%	2.6%	-19.1%	-19.3%
O=C(NCC(=O)N1CCN(c2ccccc2O)CC1)c1cccs1	-3.9%	-11.5	1.5%	0.8%	-24.2%	-4.1%
CC(=O)Nc1nc(-c2cccs2)cs1	-1.7%	7.1	2.4%	7.4%	-12.5%	6.4%
COC(=O)/C=C/c1ccc2c(c1)S(=O)(=O)N(c1cccc(OC)c1)[C@H]2CC(=O)OC	-4.7%	34.9	-14.3%	2.3%	?	?
CCOC(=O)c1c(NC(=O)C2=COCCO2)sc2c1CCN(C(=O)OC)C2	9.7%	-25.8	2.0%	0.0%	18.4µM*	?
O=C(C[n+]1ccccc1Cl)c1cccc([N+](=O)[O-])c1	·	·	-45.9%	-29.5%	?	?
O=[N+]([O-])c1ccccc1N=Nc1ccc(O)cc1O	-17.5%	-2.4	-24.9%	0.6%	25.9µM*	?
CCOC(=O)c1ccc(S(=O)(=O)N2CCN(CC(=O)NC(=O)NC3CCCCC3)CC2)cc1	-1.3%	-51.6*	-0.9%	-12.7%	4.5%	-20.3%
CCCCCCN1C[C@H](n2cc(C3CC3)nn2)[C@@H](O)C[C@@H]1c1ccc(C)cc1	·	-4.7	15.8µM*	14.1µM*	11.6µM*	20.6µM*
Cc1cc(NC(=O)C(C)SCC(=O)N(C)Cc2c(F)cccc2Cl)no1 (configuration not stated)	2.8%	9.3	8.2%	-3.2%	?	?
O=c1nc(-c2ccccc2)c2cc(Cl)ccc2[nH]1	230.3%	-19.1	-9.6%	4.9%	1.3µM*	?
CC(C)COC(=O)NCC12C=CC(O1)C1C(=O)N(c3ccc(Cl)cc3)C(=O)C12 (configuration not stated)	1.2%	-19.0	-30.4%	3.7%	18.4µM*	16.4µM*
N=c1c2c(n(Cc3ccccc3)c3c1CCC3)CCC2	-3.7%	-28.2	-5.2%	0.3%	0.581µM*	1.64µM*
CS(=O)(=O)N(CC(=O)NCCSCc1ccccc1)c1ccccc1Cl	-1.5%	16.8	1.2%	7.5%	?	?
CC(=O)c1ccc(N2CCN(Cc3nc(Cc4ccccc4)no3)CC2)cc1	-1.0%	13.2	-34.7%	-25.6%	16.4µM*	?
SMILES	ASM inhibitor	IL-1B inflam inh	HepG2 viability	TGFb SMAD3 inh	TDP1 cell noCPT	TDP1 cell CPT
CCCCNCc1nc2ccccc2c(=O)[nH]1	-1.4%	-52.3*	-5.8%	-1.9%	-28.3%	-15.9%
CC(=O)c1ccc(NC(=O)c2cc(-c3ccc4c(c3)OCO4)on2)cc1	·	·	74.0%	61.8%	0.0%	-16.3%
COc1ccccc1-c1cnc(C(O)c2ccc(F)cc2C)[nH]1 (configuration not stated)	·	18.0	-2.7%	-8.2%	?	?
CSc1ncc(C(=O)Nc2ccc(C)c(Cl)c2)c(-c2ccccc2)n1	·	·	-24.8%	-6.0%	?	23.1µM*
O=C(N/N=C/c1ccc([N+](=O)[O-])o1)C1CCCC1	-1.6%	36.3	-71.7%	?	?	?
CCCCC1=CC2=C(c3ccco3)C(=O)C(C)(OC(=O)c3ccc(OC)cc3)C(=O)C2=CN1CCc1ccccn1 (configuration not stated)	0.6%	-6.9	1.4%	?	9.2µM*	5.8µM*
COc1ccccc1NS(=O)(=O)c1ccc2oc(SCc3ccc(C#N)cc3)nc2c1	-1.2%	-7.1	12.1%	?	18.4µM*	11.6µM*
CCOCCCN1C(=O)CN(C2CCC(C)CC2)C(=O)C1c1ccc(C)cc1 (configuration not stated)	-2.0%	-11.2	13.4%	-10.0%	2.31µM*	?
CC1=CC=CC2=NC(=O)CC(C)(C(=O)O)N12 (configuration not stated)	71.2%	7.2	-19.3%	1.5%	3.7%	2.1%
COc1ccc(NC(=O)CN2C(=O)C(=O)N(C3CCCC3)C2=O)c(OC)c1	4.3%	7.4	-4.0%	0.7%	10.7%	-5.0%
COc1cccc(NC(=O)N(Cc2ccco2)C(C)c2cccs2)c1 (configuration not stated)	-0.4%	-8.5	-16.5%	-0.8%	-27.8%	-17.3%
CCOc1ccc(CCNC(=O)CCSCc2ccc(Cl)cc2)cc1OCC	·	·	-25.3%	-2.9%	23.1µM*	?

Bioassay records: PubChem, National Center for Advancing Translational Sciences (NCATS)
